Test results reported in PubChem BioAssay AID620 (Sanford-Burnham Center for Chemical Genomics, 2007).
The whole screen tested about 87,000 compounds, of which about 360 (0.41%) were called active. Shown is part of a subset that was picked to be rich in actives. Unmarked numbers belong to inactive results. No stated cut-off is given here; in the data, active means cytotoxicity above about 50%; inactive means the rest.

Experiment: cytotoxicity in HT1080 fibrosarcoma cells, cell-based, fluorescence readout (AID 620);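 further: cells exposed to compound overnight then 4 h with Alamar Blue; 0% = vehicle DMSO and 100% = killing control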
Settings: HT1080 viability, at 10 µM, stronger effect = higher value

Row | SMILES | cytotoxicity
1 | O=C(Nc1nc(-c2cc(Cl)sc2Cl)cs1)c1cccs1 | -0.1%
2 | COc1ccc(C2=NOC(C(=O)NC(C)C)C2)cc1 (stereo not given) | -5.6%
3 | Cc1ccc(Cn2c(-n3nc(C)cc3C)nc3c2c(=O)[nH]c(=O)n3C)cc1 | -7.9%
4 | C=C(C)COc1ccc(-c2n[nH]c(C)c2-c2ccc(OC)cc2)c(O)c1 | -14.1%
5 | CCN1C(=O)/C(=C2\C=Cc3ccccc3N2CC)OC1=S | 5.1%
6 | c1ccc(Nc2ccccc2Nc2ccccn2)nc1 | 0.4%
7 | COc1ccc(C2CC(=O)N3C(=C2C#N)SCC3(O)c2ccccc2)cc1 (stereo not given) | 5.5%
8 | O=S(=O)(Nc1cccc2c1ccc1cccn12)c1cccs1 | -4.6%
9 | CN(C)c1ccc(-c2nn3c(-c4ccc(Cl)cc4Cl)nnc3s2)cc1 | 52.2% (active)
10 | CCSc1nnc(NC(=O)c2csc(C)c2)s1 | 25.7%
11 | COc1cccc2c1C(=O)c1c(O)c3c(c(O)c1C2=O)C[C@@](O)(C(=O)CO)C[C@@H]3O[C@H]1C[C@H](N)[C@H](O)[C@H](C)O1 | 53.8% (active)
12 | COc1ccccc1NC(=O)CSc1nnc(COc2ccc(Cl)cc2)n1Cc1ccco1 | -2%
13 | CCCNC(=O)C1CCN(c2ccc(S(=O)(=O)N3CCOCC3)cc2Cl)CC1 | -9.5%
14 | CC1(C)CC(=O)C2=C(C1)OC1=C(C(=O)CC(C)(C)C1)C2c1ccc(O)cc1O | 63.3% (active)
15 | COc1ccccc1NC(=O)c1ccc(NS(C)(=O)=O)cc1 | -6.8%
16 | O=C(N/N=C/C(Br)=C\c1ccccc1)c1n[nH]c2c1CCC2 | 66.5% (active)
17 | COc1cc(C2C3=C(Nc4ncnn42)c2ccccc2CC3)cc(OC)c1OC (stereo not given) | 63.8% (active)
18 | COc1ccc(NS(=O)(=O)c2cc(C(=O)O)ccc2C)cc1 | -2.1%
19 | CC(C)(C)c1csc(NC(=O)Cn2c(=O)oc3ccccc32)n1 | -6.8%
20 | CCOc1ccc(CSC2=NCCN2)cc1Cl | 12.8%
21 | Cc1ccc2nc3sc(C(=O)N4CCOCC4)c(N)c3cc2c1 | 55.8% (active)
22 | CC(=O)O[C@@]12CO[C@@H]1C[C@H](O)[C@@]1(C)C(=O)[C@H](O)C3=C(C)[C@@H](OC(=O)[C@H](O)[C@@H](NC(=O)OC(C)(C)C)c4ccccc4)C[C@](O)([C@@H](OC(=O)c4ccccc4)[C@H]21)C3(C)C | 53.7% (active)
23 | Cc1ccc(NCC(=O)N/N=C\C(Br)=C\c2ccccc2)cc1 | 8.3%
24 | O=C(CSc1nnc(-c2cccs2)n1Cc1ccco1)Nc1ccc2c(c1)OCO2 | 1.2%
25 | O=C(Nc1cccnc1)c1cc(-c2ccccc2)on1 | 8.8%

Row | SMILES | cytotoxicity
26 | O=C(CCN1C(=O)C2C3C=CC(C3)C2C1=O)N1CCN(c2ccc(F)cc2)CC1 (stereo not given) | 0.6%
27 | COc1cc(C#N)ccc1OCC(=O)c1ccc2c(c1)OCCO2 | -5.9%
28 | COc1ccc(NC(=O)c2nc3nccc(C)n3n2)cn1 | 10.5%
29 | COC(=O)CN1C(=O)C2(C(C#N)=C(N)Oc3c2c(C)nn3-c2ccccc2)c2ccccc21 (stereo not given) | -65.1%
30 | Cc1ccsc1C1NC(=O)c2ccccc2N1 (stereo not given) | 7.3%
31 | CCOC(=O)N1CCC(NC(=O)C2CCCN(S(=O)(=O)c3ccc4c(c3)oc(=O)n4C)C2)CC1 (stereo not given) | -2.4%
32 | CCOC(=O)c1cccc(NC(=O)c2cccnc2)c1 | 0.2%
33 | Cc1onc(-c2ccccc2)c1C(=O)Nc1cccc(C#N)c1 | -1.8%
34 | O=C(COc1ncnc2ccccc12)NC1CCS(=O)(=O)C1 (stereo not given) | 0.3%
35 | Oc1ccc(-c2nc(-c3ccc(O)c(O)c3)cs2)cc1 | 61.2% (active)
36 | CC1(C)CC2CC(C)(CN2C(=O)Cc2ccccc2)C1 (stereo not given) | -25%
37 | COc1ccccc1/C=N/n1c(C)nnc1-n1nc(C)cc1C | 9.8%
38 | Cc1n[nH]c(C)c1S(=O)(=O)N1CCCC(C(=O)NCc2cccs2)C1 (stereo not given) | 2.8%
39 | Cc1ccc2[nH]c(=O)c(-c3nc4ccccn4c3NCc3ccco3)cc2c1 | -4.4%
40 | CC1(C)OC(=O)N(c2ccccc2)C12C=Cc1cc(Br)ccc1O2 (stereo not given) | -10.5%
41 | Cc1nc(NC2=NCN(CCN3CCOCC3)CN2)nc2c(C)cccc12 | 4.7%
42 | c1ccc(CNCCN2CCNCC2)nc1 | 6.5%
43 | c1ccc(OCCOCCN2CCOCC2)cc1 | -2.8%
44 | COc1ccccc1N1CCN(c2ncnc3c2oc2ccccc23)CC1 | -2.5%
45 | Cc1ccccc1Cc1c(C)nc2nc(SCC(=O)NCc3ccco3)nn2c1C | -13.4%
46 | COc1ccc(-c2cn3cc(Cl)ccc3n2)cc1OC | 98.8% (active)
47 | COC(=O)c1cc2ccsc2n1Cc1nc(-c2ccc(OC)cc2)oc1C | -11.4%
48 | CCN(CC)Cc1c(-c2ccccc2)[nH]c2ccc(C)cc2c1=O | 5.1%
49 | COC(=O)[C@H](C)NC(=O)Nc1ccc(S(N)(=O)=O)cc1 | -17.4%
50 | CCOC(=O)c1[nH]c(C)c(C(=O)Nc2ccc(C)c(Cl)c2)c1C | 22.7%
